Compounds with a hit are over-represented: about 4% of the library has one in this group of screens.
Peg3 promoter: Peg3 promoter-driven luciferase inhibitors, primary screen, cell-based, HeLa, luciferase luminescence; HeLa PEG-Prom luciferase reporter, overnight; inhibition, % at 20 µM; 360,000 compounds, 1.7% hits;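 active = inhibition of at least 50% at 20 µM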
KKLEB tox: cytotoxicity in KKLEB CF airway cells, primary screen, cytotoxicity control for CF NF-kB inhibitor project, cell-based, uHTS, fluorescence assay plates | KKLEB CF airway cells viability, ATPlite luminescence, overnight; hits give low values; cells stimulated with P. aeruginosa culture filtrate | activity change (cytotoxicity), % at 5 µM | 360,000 compounds, 0.36% hits;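 active = corrected activity change at or below -50% at 5 µM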
HIF-2a inh: HIF-2a reporter inhibitors, primary screen, luminescence, 786-0 RCC cells; 786-0 RCC cells HIF-2a reporter, luciferase luminescence, overnight; inhibition, % at 18.8 µM; 360,000 compounds, 0.72% hits; AID 624352, 2012;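 active = inhibition of the luminescence signal of 40% or more relative to plate controls, in a single-dose primary screen at 18.75 µM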
TROY signal inh: inhibitors of TROY-driven NF-kB signaling, primary screen, Q293 LMP1-TROYcd cells, NF-kB luciferase, uHTS. inhibition, % at 10 µM. 360,000 compounds, 0.98% hits. AID 1347056, 2019. Q293 LMP1-TROYcd NF-kB luciferase reporter, 4 h;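 active = compounds whose plate-normalised and pattern-corrected inhibition of the luciferase reporter signal at the single screening dose is 50% or more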
TWEAK-Fn14 inh: inhibitors of TWEAK-Fn14 signaling, primary screen, luciferase reporter cells, uHTS; inhibition, % at 10 µM; TWEAK-stimulated Fn14 reporter cells, luciferase luminescence, 8 h; AID 1159606, 2016; 360,000 compounds, 2% hits; in the data active = inhibition above about 50%
CF NFkB inh: inhibitors of PAF-induced NF-kB signaling, primary screen, cell-based, GFP fluorescence, uHTS. KKLEB NF-kB-GFP reporter, GFP fluorescence overnight. inhibition, % at 5 µM. 360,000 compounds, 0.86% hits;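 active = at least 50% inhibition at 5 µM, scaled per plate between neutral and stimulator controls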;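 also: PAF is a Pseudomonas aeruginosa culture filtrate used as stimulus; plate controls were PAF-stimulated DMSO wells for no effect and unstimulated DMSO wells for full effect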
Starred values were filed as active, the others as inactive; nt = no result shown.

SMILES	Peg3 promoter	KKLEB tox	HIF-2a inh	TROY signal inh	TWEAK-Fn14 inh	CF NFkB inh
Cc1cc(N2CCCC2)c(F)cc1/C=C\[N+](=O)[O-]	79*	3	-29	6	19	-11
Cc1ccc(O)c(C(=O)/C=C/c2ccc3c(c2)OCCCO3)c1	-85	-26	-161	-26	56*	31
COc1ccc(Cl)cc1NC(=O)c1cccc([N+](=O)[O-])c1O	26	13	-55	56*	16	26
CCOC(=O)c1cnc(-c2ccc(C(F)(F)F)cn2)[nH]c1=O	1	10	19	0	-13	2
CN1CCC2(CC1)Nc1nc(SCc3ccc(Cl)cc3)nn1C1=C2CN(C)CC1	52*	0	26	-2	-40	16
CCC(CC)C(=O)Nc1nnc(SCC(=O)NC2CC2)s1	19	-1	7	6	7	-6
COc1ccc(Sc2ccc(/C=C3\C(=O)NN(c4ccccc4)C3=O)o2)cc1	-2	-2	2	17	93*	-19
CCOC(=O)N1CCN(C2=C(NS(=O)(=O)c3ccc(C)cc3)C(=O)c3ccccc3C2=O)CC1	23	7	-5	12	-15	54*
O=C(CSc1c(F)c(F)cc(F)c1F)Nc1ccc(C2SCCS2)cc1	-21	1	-34	-16	-16	5
Cc1cc(C)nc(NC(=O)c2ccc(C)c([N+](=O)[O-])c2)n1	9	7	21	-8	-14	9
CN1C/C(=C/c2ccncc2)C(=O)/C(=C/c2ccncc2)C1	6	7	18	9	8	-2
COc1ccc(N2CCN(C(=O)CN3C(=O)NC4(CCCCC4C)C3=O)CC2)cc1 (configuration not stated)	12	-8	3	-9	-24	2
CC(Sc1ccc(S(=O)(=O)N2CCOCC2)cn1)c1ccccc1Cl (configuration not stated)	26	17	2	11	10	-12
O=S(=O)(Nc1cc(Sc2ncn[nH]2)c(O)c2ccccc12)c1ccccc1	-5	7	3	62*	95*	79*
Cc1ccccc1Cn1nnc2c1C(=O)c1ccccc1C2=O	2	0	-31	50*	9	39
COc1cccc(/C=C/c2ccc3cccc(O)c3n2)c1	37	3	-206	50*	84*	-47
CCNC(=O)C(=O)NCC(c1ccc2c(c1)OCO2)N1CCOCC1 (configuration not stated)	0	-4	7	12	-9	11
O=C1CC(c2ccccc2)c2cc(O)ccc2O1 (configuration not stated)	33	5	7	-18	21	8
CCN1CCN(c2cc(C(C)(C)C)nc3c(-c4ccccc4)c(C)nn23)CC1	51*	-1	-8	7	-37	-7
Cc1cc(C(=O)COC(=O)c2cccnc2Cl)c(C)n1CC1CCCO1 (configuration not stated)	48	-18	-13	88*	99*	-4
COc1cc(NC(=O)c2cc(-c3ccccc3)nc3c2cnn3C(C)C)cc(OC)c1OC	47	-6	9	23	55*	30
CCOc1ccc2nc(SCC(=O)Nc3nonc3C)[nH]c2c1	-6	9	2	-5	-20	-16
CCCN(CC(=O)Nc1ccc(F)c(F)c1F)C(=O)c1ccc(N2CCCC2=O)cc1	-3	-2	-21	-4	-16	-2
CCN1/C(=C/C=C/c2sc3ccccc3[n+]2CC)Sc2ccccc21	78*	-17	-33	53*	96*	32
COC(=O)C(Cc1cncn1COCc1ccccc1)NC(=O)OC(C)(C)C (configuration not stated)	-3	-1	7	7	8	1
Cc1cc(C)c(/C=C(\C#N)S(=O)(=O)c2ccccc2)[nH]1	17	-4	27	-11	3	27
